Reference: PubChem BioAssay (NCI)
The panel holds about 83,000 compounds, 20% with a hit somewhere; the sample as a whole holds those more often.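 Assay: single dose, 48 h. Readout: percent growth (0 = no net growth; negative = cell death). Active: <10.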 Unmarked numbers belong to inactive results. Activity calls are given as the source filed them.

Key:
Assay in all cases: NCI-60 one-dose screen, 48 h (100 = growth as untreated, 0 = no growth, -100 = all killed)
Details in all cases: 10 µM unless noted
SR leukemia = tested on: SR leukemia
RPMI-8226 leukemia = tested on: RPMI-8226 leukemia
OVCAR-8 ovarian = tested on: OVCAR-8 ovarian
OVCAR-5 ovarian = tested on: OVCAR-5 ovarian
OVCAR-4 ovarian = tested on: OVCAR-4 ovarian
SK-OV-3 ovarian = tested on: SK-OV-3 ovarian
IGROV1 ovarian = tested on: IGROV1 ovarian
OVCAR-3 ovarian = tested on: OVCAR-3 ovarian
HS 578T breast = tested on: HS 578T breast
NCI/ADR-RES ovarian = tested on: NCI/ADR-RES ovarian
T-47D breast = tested on: T-47D breast
BT-549 breast = tested on: BT-549 breast
MDA-MB-435 melanoma = tested on: MDA-MB-435 melanoma
SW-620 colon = tested on: SW-620 colon
MCF7 breast = tested on: MCF7 breast
HCT-116 colon = tested on: HCT-116 colon
HCC-2998 colon = tested on: HCC-2998 colon
KM12 colon = tested on: KM12 colon

Row | Structure (SMILES) | growth (SR leukemia) | growth (RPMI-8226 leukemia) | growth (OVCAR-8 ovarian) | growth (OVCAR-5 ovarian) | growth (OVCAR-4 ovarian) | growth (SK-OV-3 ovarian) | growth (IGROV1 ovarian) | growth (OVCAR-3 ovarian) | growth (HS 578T breast) | growth (NCI/ADR-RES ovarian) | growth (T-47D breast) | growth (BT-549 breast) | growth (MDA-MB-435 melanoma) | growth (SW-620 colon) | growth (MCF7 breast) | growth (HCT-116 colon) | growth (HCC-2998 colon) | growth (KM12 colon)
1 | COc1cc2c(cc1OCCCCCn1c3ccccc3c3ccccc31)N=C[C@@H]1CCCN1C2=O | -54.5% (active) | -39.2% (active) | -30.6% (active) | -50% (active) | -7.21% (active) | -47.4% (active) | -68.9% (active) | -80.5% (active) | -63.4% (active) | -6.33% (active) | -34.1% (active) | -61.6% (active) | -99.2% (active) | -79.1% (active) | -30.9% (active) | -75.8% (active) | -94.8% (active) | -11.4% (active)
2 | CN(C)CCCC(C#N)c1ccccc1 (stereo not given) | 96.2% | 108% | 112% | 117% | 113% | 107% | 132% | 117% | 121% | 108% |  | 111% | 115% | 106% | 100% | 107% | 105% | 111%
3 | CC1(c2ccc(Cl)cc2)OC(=O)CC(=O)O1 | 78.5% | 102% | 105% | 103% | -2.18% (active) | 106% | 108% | 104% | 105% | 106% | 95.3% | 109% | 106% | 105% |  | 100% | 102% | 110%
4 | CC(C)(C)n1cc(-c2ccnc(NCCCNS(=O)(=O)c3ccc(C(F)(F)F)cc3)c2)c(-c2cccc(O)c2)n1 | -7.63% (active) | -9.47% (active) | 28% | 36.1% | 41.7% | 70.1% | 31.3% | 42.5% | 23.5% | 34.6% | 31.3% |  | 32.2% | 0.471% (active) | 1.14% (active) | 16.1% | -63% (active) | -14.2% (active)
5 | O=Nc1c(-c2cccc([N+](=O)[O-])c2)nc2ncccn12 | -27.8% (active) | -30.7% (active) | 81.1% | 93.5% | 86.5% | 101% | 40.5% | 44.9% | 107% | 97.5% | 73% | 73.4% |  | 18.2% | 70.2% | 51.1% | 93.6% | 89.3%
6 | CC(=O)c1cc2c(N)c(C(=O)Nc3cccc4c3OCCO4)sc2nc1C | 80.8% | 99.7% | 106% | 100% | 110% | 35.8% | 101% | 105% | 96.3% | 96.8% | 56% | 103% |  | 95.1% |  | 96.4% | 95% | 98.7%
7 | CC(C)c1ccc2occ(C=C3C(=O)NC(=O)NC3=O)c(=O)c2c1 | 73.1% | 74.8% | 80.1% | 123% | 89.1% | 109% | 120% | 95.6% | 111% | 90.1% | 83.5% | 92.4% | 105% | 91.6% |  | 76.5% | 93.7% | 117%
8 | Cc1cc(N/N=C/c2nc(-c3ccc(Br)cc3)oc2C)c2cc(Br)ccc2n1 | 2.16% (active) | -9.38% (active) | 12% | 95.6% | -83.5% (active) | 105% | 78.8% | -13.4% (active) | 85.5% | 35% | 89.8% | 93.1% |  | -46.5% (active) | -78.7% (active) | 16.1% | 94.7% | 60.2%
9 | COc1ccc(-c2nc(SCCC(C)C)nc(Nc3ccc(F)c(Cl)c3)c2C#N)cc1 | 57.3% | 95.5% | 65.8% | 102% | -43.1% (active) | 96% | 60.3% | 57.3% | 65% | 81.4% | 72.4% | 97.1% |  | 54.8% | 69.1% | 68.3% | 102% | 102%
10 | COc1ccc(Cn2cc3c(c2-c2cc(OC)c(OC)c(OC)c2)CCc2cnoc2-3)cc1 | 13.1% | 23.4% | 34.6% | 47.7% | 22.6% | -0.435% (active) | 7.18% (active) | -5.4% (active) | 15.9% | 20.1% | 41.2% | 41.6% | -37.3% (active) | 29.8% |  | 13% | 1.48% (active) | 11.1%
11 | CCOC(=O)c1ccc2c(c1)c1c(C)c3cccnc3c(C)c1n2C | 16.1% | 62.8% | 46.2% | 69.3% | 62.7% | 84.1% | 24.1% | 69.8% | 85.2% | 48.4% | 44.9% | 79.5% | 73.4% | 34% |  | 23% | 86.9% | 61.4%
12 | C=CCn1c2ccccc2c2c3c(c4c5ccccc5n(CC=C)c4c21)C(=O)N(O)C3=O | 7.52% (active) | 24.4% | 22.9% | 86.4% | 45.8% | 33.9% | -15.6% (active) | 33.2% | 77.2% | 2.91% (active) | 13% | 45% | 42.7% | 54.9% |  | 22.3% | 36.5% | 26.4%
13 | CC1(C)C(=O)/C(=C\c2ccc(C(F)(F)F)cc2)C[C@]2(C)[C@H]3CC[C@@H]4[C@H]5[C@H](C(=O)/C=C/c6ccc(C(F)(F)F)cc6)CC[C@]5(CO)CC[C@@]4(C)[C@]3(C)CC[C@@H]12 | 82.2% | 88.6% | 79.6% | 107% | 96.6% | 110% | 92.4% | 97% | 95.8% | 99.1% | 76% | 95.8% | 101% | 98.3% |  | 82.6% | 101% | 99.2%
14 | CN(C)c1nc2c(N)ncnc2n1C1OC(CO)C(O)C1O (stereo not given) | 99% | 92.1% | 107% | 97.6% | 123% | 116% | 111% | 108% | 106% | 114% |  | 99.9% | 112% | 109% | 99.4% | 105% | 110% | 105%
15 | O=c1ccn(-c2ncnc3nc[nH]c23)cc1 | 86.2% | 76.4% | 101% | 93.8% | 93.3% | 84.8% | 88% | 88.3% | 81.7% | 97.6% | 84% | 98.9% | 102% | 96% |  | 96.5% | 106% | 91.8%
16 | C/C(=C\c1ccc(OCC(=O)O)c(Cl)c1Cl)[N+](=O)[O-] | 72.1% | 99.7% | 93.7% | 113% | 114% | 94% | 133% | 99.9% | 107% | 102% | 100% |  |  | 114% | 103% | 109% | 97.1% | 104%
17 | COc1ccc(S(=O)(=O)Nc2cc(/C=C\c3cc(OC)c(OC)c(OC)c3)cc(OC)c2OC)cc1 | 9.7% (active) | 10.2% | 7.61% (active) | 46.8% | 55.7% | 20.6% | 19.9% | 3.36% (active) | 21.1% | 11.3% | 86.6% | 26.6% | -26.3% (active) | 26.4% |  | 5.64% (active) | 17.7% | 10%
18 | O=c1[nH]c(-c2ccccc2)nc(CN2CCCCC2)c1O | 85.1% | 97.6% | 107% | 110% | 110% | 114% | 128% | 110% | 104% | 100% |  | 109% | 110% | 104% | 104% | 105% | 100% | 108%
